# Over roughly 33,000 sequences, “E-score (-0.5 to 0.5)” has its median near -0.016; the highest 2% begin near 0.32. This is one part of a sample in which the highest values are shown more often than they occur.
# Target: T1, Stp1 (UniProt B3LFK1)
# T1 sequence: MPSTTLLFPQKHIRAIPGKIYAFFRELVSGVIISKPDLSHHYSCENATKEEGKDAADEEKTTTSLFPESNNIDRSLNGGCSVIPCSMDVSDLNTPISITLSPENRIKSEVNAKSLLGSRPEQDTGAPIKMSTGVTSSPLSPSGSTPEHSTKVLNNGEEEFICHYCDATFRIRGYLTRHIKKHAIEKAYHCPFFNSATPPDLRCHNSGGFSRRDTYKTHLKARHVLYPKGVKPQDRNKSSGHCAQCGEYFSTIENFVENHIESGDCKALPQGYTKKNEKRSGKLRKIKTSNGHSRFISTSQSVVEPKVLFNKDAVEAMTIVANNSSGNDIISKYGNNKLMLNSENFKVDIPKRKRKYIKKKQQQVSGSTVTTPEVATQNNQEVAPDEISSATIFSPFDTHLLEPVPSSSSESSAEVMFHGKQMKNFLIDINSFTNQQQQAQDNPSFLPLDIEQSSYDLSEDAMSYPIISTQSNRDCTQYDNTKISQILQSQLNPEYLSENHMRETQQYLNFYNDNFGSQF
# Assay: PBM E-score (8-mer binding enrichment) (E-score (-0.5 to 0.5)); higher = stronger / more preferred TF binding
# Conditions: protein concentration: 200 nM; construct: GST-full length
# Description: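 Universal 'all 10-mer' protein binding microarrays (Agilent AMADID 015681) probed with GST-tagged S. cerevisiae TFs (full-length or DBD) made by in vitro transcription/translation (PURExpress), about 100-200 nM. Bound TF was detected with fluorescent anti-GST. Each ungapped 8-mer (which stands for itself and its reverse complement) is scored by the PBM enrichment score (E-score), a modified Wilcoxon-Mann-Whitney statistic from -0.5 to +0.5, computed with the Universal PBM Analysis Suite. Scale: above 0.35 generally sequence-specific binding.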
row,Sequence,PBM E-score
1,GACGGCTC,0.307
2,GCGGCACC,0.477
3,CGGCAGAC,0.0714
4,ACCGAGGC,-0.121
5,AATGGCGC,0.253
6,CGATCGAG,0.0366
7,ATGCCTTA,0.236
8,AACTCTAC,-0.212
9,ACAGGGTA,-0.125
10,CGCTAAAG,0.0823
11,AGGCGCAT,0.241
12,AAGCTCAA,-0.135
13,AAAGCACG,0.0591
14,AAGTCAGC,0.0691
15,AGTATATG,-0.0746
16,ACCGCCGT,0.449
17,AGTGCCAA,-0.0972
18,CAAACGCC,0.258
19,CTCGCGGC,0.334
20,AACACTTA,0.0357
21,GCGGCTTA,0.234
22,CTAGACGA,0.105

row,Sequence,PBM E-score
1,AAGACGGT,-0.169
2,GGATTGAA,-0.0161
3,AAGGCGTC,0.296
4,ATTGCCCG,-0.0444
5,ACCAACGG,0.173
6,AAGGCGCG,0.4
7,AGGCATCG,0.348
8,CGACGGAG,-0.147
9,ATGCCACA,0.243
10,CGGCGAAA,0.354
11,ATCCGTCA,-0.0596
12,CGCGCCGC,0.483
13,ACCGTGGG,-0.27
14,ACAGATAA,-0.0189
15,CTTTTCGA,0.174
16,CGGCTTAA,0.318
17,CGCGGAGA,0.109
18,GCCGTCCA,0.364
19,CCGCGCTA,0.289
20,TAGGCACA,0.132
21,GAACGGCC,0.233
22,CGTTGACA,0.0374

row,Sequence,PBM E-score
1,CCACCTGC,-0.021
2,AGCTATGA,-0.183
3,GATGGCAC,0.196
4,CTATGCCC,-0.0982
5,GGGCACAC,-0.098
6,ATGGTAAA,0.0118
7,CAGCGTTC,0.0494
8,CAGTGCCA,-0.0624
9,GCCGAGGA,0.0308
10,GCAGACCC,-0.107
11,GCTGCCAC,0.0537
12,AGCGGCAG,0.301
13,GCATGGCA,0.375
14,ACGCCGCA,0.476
15,CGTGCCGC,0.475
16,ACCATCAA,-0.149
17,GTAACTAA,0.0925
18,GGCGCCAA,0.379
19,GCGGCTCC,0.315
20,CAGACGGC,0.42
21,AGTACGGG,-0.156
22,CGCGGTGA,0.0941

row,Sequence,PBM E-score
1,CCATACGG,0.395
2,CGTATAAC,0.217
3,CCGCTCTC,-0.0569
4,AGTCGATG,-0.194
5,AAAAGAAT,0.322
6,AGGCTCAG,-0.0826
7,CACCCACC,-0.192
8,CAAGGCAG,0.0951
9,AGCGCGAC,-0.149
10,CCGAGGAG,-0.0986
11,GCCGCCCA,0.111
12,GGGCGTCA,-0.037
13,ACACGGTG,0.154
14,GAAGCCGC,0.393
15,CCGCGTCG,0.355
16,AGCAGGCT,-0.098
17,CATGCACA,0.0872
18,CCCAGTCG,-0.267
19,CGGCGTTC,0.391
20,ATCGGCAC,0.297
21,AAAGCCGA,-0.0141
22,TCTACCAA,-0.0725

# From the supplement of paper PMC3334620
